An excerpt weighted towards active compounds, which were near 1.6% of everything screened.
KCNQ2 block = inhibitors of rat KCNQ2 potassium channel; O88943; CHO-K1 KCNQ2, FluxOR thallium flux, 20 min; active compounds read low; B-score at 10 µM; 310,000 compounds, 1.1% hits; AID 2156;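 active = fluorescence ratio B-score at most minus 3 library SDs, with starting brightness B-score within 2 library SDs, cut at about -5.5 in these data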
KCNQ2 pot = KCNQ2 (rat) channel potentiation. AID 2239. O88943. B-score at 10 µM. 310,000 compounds, 0.54% hits. CHO-K1 KCNQ2, FluxOR thallium flux fluorescence; active compounds read high;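 active = fluorescence ratio B-score at least 3 SD of library B-scores, with initial fluorescence B-score within 3 of them, cut at about 5.3 in these data; same plate scores as AID 2156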;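 also: B-score of peak minus minimum over baseline fluorescence ratio after K+ and Tl+ stimulus; positive B-score means potentiation of KCNQ2 with more thallium influx and brighter signal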
Kir21 confirm = confirmation of mouse Kir2.1 potassium channel inhibitors. shares compounds with KCNQ2 pot. Kir2.1-expressing cells, FluxOR thallium flux fluorescence; active compounds read low. Tl flux remaining, % of negative control (active compounds read low), % at 10 µM. 2,300 compounds, 41% hits. AID 2032;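 active = Primary-screen hit whose thallium flux fell at least 3 control SD below untreated wells in both duplicates, with normal baseline fluorescence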;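 also: 0% = blank wells without stimulus and 100% = stimulated no-compound controls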
HEK293 ctr = parental HEK293 activity in Kir2.1 inhibitor counter-screen; shares compounds with KCNQ2 pot; parental HEK293 cells, FluxOR thallium flux fluorescence; 0% = unstimulated blank wells; FluxOR signal as % of negative control (100 = no effect), % at 10 µM; 2,300 compounds, 19% hits; AID 2105;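 active = dye signal at least 3 control SD above or below untreated wells in both duplicates, raw fluorescence within 3, either direction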;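 also: percent is based on the flux ratio of peak minus minimum fluorescence over baseline F0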
CHO-K1 ctr = counter-screen for KCNQ2 potentiators: effect in parental CHO-K1 cells | shares compounds with KCNQ2 pot | FluxOR thallium flux fluorescence; zero = vehicle mean+3SD, 100% = vehicle-minus-blank window | activity increase over 3SD of controls, % at 10 µM | 1,200 compounds, 43% hits | AID 2282;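 active = signal rise of at least 3 SD above the untreated control mean, in both duplicate wells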;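 also: counter screen of KCNQ2 potentiator hits so any rise reflects channel-independent effects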
KCNQ1 pot spec = tests whether KCNQ2 potentiators also act on human KCNQ1 | AID 2283 | shares compounds with KCNQ2 pot | 1,200 compounds, 28% hits | CHO KCNQ1 stable, FluxOR thallium flux fluorescence; beyond 3SD, as % of vehicle-control signal | activation over 3SD threshold, % at 10 µM;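 active = fluorescence ratio rise of at least 3 SD of vehicle wells above their mean, in both replicate wells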;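 also: 0% = vehicle mean plus 3 SD and 100% = vehicle minus unstimulated blank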
KCNQ2 pot confirm = rat KCNQ2 channel potentiator confirmation; 1,200 compounds, 68% hits; CHO-KCNQ2 cells, FluxOR thallium flux fluorescence; AID 2287; shares compounds with KCNQ2 pot; potentiation, less the hit threshold, % at 10 µM;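 active = fluorescence ratio rising 3 SD or more over the vehicle control mean in both replicates, plus primary screen hit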;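 also: peak minus minimum thallium fluorescence divided by baseline after K/Tl stimulus; 0% = vehicle mean plus 3 SD and 100% = vehicle minus unstimulated blank difference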
Kir2-1 sel = mouse Kir2.1 off-target activity of KCNQ2 potentiators; HEK293 Kir2.1, FluxOR thallium flux fluorescence; activity over 3SD threshold, % at 10 µM; shares compounds with KCNQ2 pot; 1,200 compounds, 2% hits;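 active = fluorescence ratio rise of at least 3 SD above the vehicle-control mean, seen in both replicates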;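 also: 0% = vehicle mean plus 3 SD and 100% = vehicle minus no-stimulus blank window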
KCNQ2 W236L MoA = KCNQ2 potentiators acting on retigabine-insensitive rat KCNQ2 W236L mutant; CHO KCNQ2-W236L, automated patch clamp current; AID 2558; shares compounds with KCNQ2 pot; 940 compounds, 10% hits; current increase over 3SD of negative controls (%), active compounds read high, % at 25 µM;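 active = current increase at least 3 SD of the untreated controls above them in both duplicate recordings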
* hit, by the source's call; i = inactive; x = not tested or not shown.

SMILES | KCNQ2 block | KCNQ2 pot | Kir21 confirm | HEK293 ctr | others
CN(Cc1ccccc1)C(NC(=O)c1ccco1)C(Cl)(Cl)Cl (centres undefined) | i | 0.56 | x | x
CCOc1ccccc1NC(=O)Cn1c(=O)n(-c2ccc(OC)cc2OC)c(=O)c2c(C)c(C(=O)N(CC)CC)sc21 | i | x | x | x
O=C1c2ccccc2NC(c2ccc(F)cc2)N1Cc1ccco1 (centres undefined) | i | 0.53 | x | x
COc1ccc(CCN2CCCn3c2nc2c3c(=O)n(CC(C)C)c(=O)n2C)cc1OC | i | x | x | x
Cc1ccc(S(=O)(=O)N(C)C)cc1NC(=O)COC(=O)Cc1ccccc1F | i | 0.54 | x | x
O=C(COC(=O)C1CC2CCCC(C1)C2=O)NNC(=O)c1ccccc1F (centres undefined) | i | x | x | x
Cc1cc(C)c(C)c(S(=O)(=O)NCc2ccco2)c1C | i | x | 54.5%* | i
Cc1ccc(OCC(O)CN2CCc3ccccc3C2)c(C)c1 (centres undefined) | i | x | 28.5%* | i
CC(C)(C)c1ccc(C2(C)NC(=O)NC2=O)cc1 (centres undefined) | i | 0.97 | x | x
COc1ccc(Br)cc1CN(C)CC(O)COc1ccc(Br)cc1 (centres undefined) | -6.34* | -6.34 | 69.5%* | i
C=CCN(CC=C)C(=O)CN1C(=O)NC(Cc2c[nH]c3ccccc23)C1=O (centres undefined) | i | x | x | x
CN(Cc1ccccc1)CC(O)COc1ccc(CNCc2ccc(Cl)s2)cc1 (centres undefined) | i | x | 23.5%* | i
O=C(Nc1ccccc1OCc1ccccc1)c1ccccc1Br | i | x | x | x
CCNC1CCS(=O)(=O)C1 (centres undefined) | i | x | x | x
OC(COCc1ccccc1)CN1CCc2ccccc2C1 (centres undefined) | i | 0.04 | x | x
CCOc1ccc(S(=O)(=O)N2CCOCC2)cc1NC(=O)c1ccc(N2CCCC2=O)cc1 | i | 1.49 | x | x
CCn1c(C)cc(O)c(C(=O)Nc2cccc(Cl)c2)c1=O | i | 1.64 | x | x
C/C(=N/Nc1nc(C)cc(-c2ccccc2)n1)c1ccco1 | i | 1.71 | x | x
O=C(N[C@@H](Cc1c[nH]c2ccccc12)C(=O)O)c1ccc(Cl)cc1 | i | 1 | x | x
COc1cccc(C(=O)CC(C#N)c2ccc(F)cc2)c1 (centres undefined) | i | x | x | x
Cc1ccc(Cl)cc1NC(=O)C1CC1c1ccccc1 (centres undefined) | i | 6.21* | i | i | CHO-K1 ctr=-13.9;KCNQ1 pot spec=-12.9;KCNQ2 pot confirm=-1.3;Kir2-1 sel=-39.1;KCNQ2 W236L MoA=i
O=C(CC1SCCNC1=O)Nc1cccc([N+](=O)[O-])c1 (centres undefined) | i | 0.17 | x | x
CC(OC(=O)c1cccc(-n2cnnn2)c1)C(=O)Nc1cccc(Cl)c1 (centres undefined) | i | 1.24 | i | i
CC(C)c1ccc(/C=N/n2c(COc3ccccc3)n[nH]c2=S)cc1 | i | 7.67* | i | i | CHO-K1 ctr=-3.3;KCNQ1 pot spec=-45.0;KCNQ2 pot confirm=9.0*;Kir2-1 sel=-15.2;KCNQ2 W236L MoA=i
Cc1ccc(-c2nc(CS(=O)(=O)CC(=O)Nc3cc(F)ccc3F)c(C)o2)cc1 | i | x | x | x
Cc1cc(S(=O)(=O)NCc2ccco2)c(C)cc1Cl | i | x | x | x
COc1ccc(S(=O)(=O)N2CCc3ccccc32)cc1OC | i | 0.13 | 51.5%* | i
CCOC(CNC(=O)C(=O)Nc1cc2c3c(c1)CCN3C(=O)CC2)OCC | i | 1.24 | x | x
Fc1ccc(CN2CCCN(Cc3nc(-c4ccc5c(c4)OCO5)no3)CC2)cc1 | i | x | 44.5%* | i
O=C(CN1CCCc2ccccc21)NCc1ccc2c(c1)OCO2 | i | x | x | x

High-throughput results from PubChem BioAssay.
